Results published in ChEMBL document CHEMBL3988442, “University of Dundee, Small-Polar-MMV Screening Library” (2021).
About 13,000 (27%) of roughly 48,000 compounds showed an effect of 50% or more. The list shows a part of the results.

tested on: Wolbachia pipientis; test: Anti-Wolbachia Cell-Based Screen; assay type: functional; parameters: scale not given: in the data most compounds retested in dose-response had high values; settings: 5 µM

Row | Compound | Percent Effect [%]
1 | CCc1nc(C)sc1CN1CC[C@](C)(O)[C@H](C)C1 | 84.46
2 | COCC[C@]1(O)CCN(C(=O)c2cnn(C)c2)C[C@H]1C | -13.07
3 | Cc1cc(C[C@@H]2COC[C@@H]2NC(=O)CN2CCc3ccccc3C2)on1 | -17.37
4 | O=C(c1cccnc1)N1CCC(Oc2cccc(C(F)(F)F)c2)CC1 | 6.335
5 | CC1(C(=O)N2CCC(n3cc(C4(O)CCCC4)nn3)CC2)CCCCC1 | -2.498
6 | CCN(CC)c1ccc(CNC(=O)c2cnc(C)cn2)cn1 | 0.4576
7 | CC(=O)Nc1nc(CN2CCn3c(nnc3C3CC3)C2)cs1 | -1.677
8 | CC(CCNC(=O)NCCc1ccncc1)c1ccccc1 (stereo not given) | 4.177
9 | O=C1O[C@@H]2CN(c3ccncc3)C[C@@H]2N1CCCc1ccc(F)cc1 | -4.206
10 | O=C(Nc1ccccc1)N1C(CN2CCOCC2)[C@]2(O)CC[C@H]1CC2 (stereo not given in full) | 91.52
11 | CCn1nc(C)c(CN(CCOC)C(=O)c2ccc(=O)[nH]n2)c1C | -5.597
12 | COC(=O)CNC(=O)C(C)Oc1ccccc1C(F)(F)F (stereo not given) | -20.43
13 | Cn1c(N)nnc1SCc1cc(Br)ccc1Cl | -1.725
14 | COc1cc(C)nc(N2CCN(C(=O)CCc3ccsc3)CC2)n1 | 17.96
15 | CCOCCN1CCN(CC(=O)NC2(C#N)CCCC2)CC1C (stereo not given) | 0.8038
16 | CN1CCC(N(C)CCC(=O)N2CCN(Cc3cccc(F)c3)CC2)C1 (stereo not given) | -12.08
17 | Cc1ccc(C(=O)NCCNS(C)(=O)=O)c(=O)[nH]1 | 2.203
18 | COC(=O)CCN(C)C(=O)c1ccc(-c2cscn2)cc1 | -8.458
19 | CC(Cn1cccn1)NC(=O)CCc1ccc(S(N)(=O)=O)cc1 (stereo not given) | 6.181
20 | O=C(O)c1ccc(CC2CCN(Cc3ccc(-c4cc[nH]n4)o3)C2)cc1 (stereo not given) | 103.3
21 | COCCN(C)C[C@@H]1CN(C(=O)c2ccc(O)c(Cl)c2)C[C@@H]1CO | 127.9
22 | CNC(=O)c1n[nH]c2c1C(c1cccc3c1OC(C)(C)C3)CC(=O)N2 (stereo not given) | 27.3
23 | CNc1ncc(-c2ccnn2C2CCN(C(C)=O)CC2)cn1 | 109.9
24 | Cc1noc2nc(C3CCN(CC4=CCCOC4)CC3)cc(C(F)F)c12.Cl | -4.292
25 | OCCN1CCN(Cc2coc(-c3cccc(Cl)c3)n2)CC1 | 116.8
26 | Cc1ccc(C)c(CS(=O)(=O)CC(=O)NC(C)c2ccc(F)cc2F)c1 (stereo not given) | 34.69
27 | CC(C)c1nc2c(n1C)CCN(CCS(=O)(=O)c1ccccc1)C2 | 16.54

Row | Compound | Percent Effect [%]
28 | Cc1cc(CCC(=O)Nc2nncs2)nc(C2CCCN2)n1.Cl (stereo not given) | 92.36
29 | CCc1nc(CC(=O)N2CCn3c(nnc3C(F)(F)F)C2)cs1 | -0.3988
30 | Cn1cnnc1C1CCN(C(=O)Cc2ccc3c(c2)OCCO3)CC1 | 14.42
31 | Cn1cnnc1C1CCCN(c2nc3ccccc3o2)C1 (stereo not given) | -0.3699
32 | COCC(=O)N[C@H](C(=O)NC(C)c1cccc(C)c1C)C(C)C (stereo not given in full) | 4.041
33 | O=C(C1CCCCC1)N1C[C@@H]2CCN(c3cnccn3)C[C@@H]2C1.O=C(O)C(F)(F)F | 86.55
34 | CS(=O)(=O)NC[C@H]1OC[C@@H]2CCN(CCc3ccccc3)C[C@@H]21.O=C(O)C(F)(F)F | 101.5
35 | COCC1CCN(C(=O)c2cccc(S(=O)(=O)NC3CCCC3)c2)C1 (stereo not given) | 8.028
36 | CCOc1nc2cnccc2n(CC(=O)NCc2ccco2)c1=O | 96.93
37 | Cn1c(=O)c2cc(C(=O)NCc3ccccn3)ccc2n(C)c1=O | 80.97
38 | COCCN1C(=O)[C@H]2CC[C@@H]1CN(c1nccc(C)n1)C2 | 1.615
39 | Cc1ccc(C(=O)N(C)CCOc2ccccc2F)c(=O)[nH]1 | 95.48
40 | Cc1ccc(CNC(=O)N(Cc2ccccc2F)C2CC2)cn1 | -4.204
41 | COc1ccc(-c2c[nH]c([C@@H]3COCCN3)n2)cc1 | -8.862
42 | O=C(c1cccc2c1OCCO2)N1CCCCC1Cn1cccn1 (stereo not given) | 4.366
43 | CC1CN(c2ccc(CNC(=O)NCCn3ccnc3)cn2)CCO1 (stereo not given) | -7.777
44 | CN1CCCC1c1cc2cccnc2n1Cc1ccc(F)cc1.Cl (stereo not given) | 120.9
45 | Cn1cc(C(=O)Nc2ccc3c(c2)CN(C(=O)c2ccco2)CC3)nn1 | 12.57
46 | CC(C)c1noc(CN(C)C(=O)c2ncn[nH]2)n1 | 4.654
47 | O=C(c1cscn1)N(CCCO)S(=O)(=O)c1cccs1 | 7.908
48 | CC(=O)N1CCN(Cc2ccc(C(F)(F)F)c(F)c2)CC(O)C1 (stereo not given) | -15.55
49 | O=C(CCOCc1ccccc1)N1CCCC1c1noc(C2CC2)n1 (stereo not given) | 14.67
50 | Cn1nnc2c1CCN(Cc1ccoc1)C2COCc1ccccc1.O=C(O)C(F)(F)F (stereo not given) | 14.93
51 | Cl.O=C(NCC1CCC2(CCNCC2)CO1)c1cnccn1 (stereo not given) | 3.528
52 | CCc1ccccc1OCCCN(C)C(=O)C1CCCN1C(N)=O (stereo not given) | -6.634
53 | CC(C)N1CCC(N2CCOC3(CCCC3)C2)C1=O (stereo not given) | 10.32
54 | CN(C)CCN1CCOCC2(CCCN(C(=O)Cc3ccccc3)C2)C1.O=C(O)C(F)(F)F.O=C(O)C(F)(F)F (stereo not given) | -11.48

Row | Compound | Percent Effect [%]
55 | CCOCCC(=O)N1CCCC(c2ncc[nH]2)C1 (stereo not given) | -13.21
56 | CCN(Cc1ccncc1)C(=O)C(C)n1ccnc1C(C)C (stereo not given) | 110.2
57 | CN(Cc1ccc(F)cc1)C(=O)NCC1(N2CCOCC2)CCSC1 (stereo not given) | -20.26
58 | Cc1cc(NCCc2nc(C)cs2)nc(-c2cccnc2)n1 | 101.8
59 | Cc1ccnc2c1NC(=O)CN2C(=O)CCc1cccs1 | 21.37
60 | Cc1ccc(N2C[C@H]3CCC[C@@H](CN(C)C)[C@H]3C2)nn1.O=C(O)C(F)(F)F | -2.322
61 | CNc1ncc(CN(C)C(=O)c2ccc(C3CCCO3)s2)cn1 (stereo not given) | -2.521
62 | O=c1[nH]nc2nc(N3CCCC3)ccn12 | -11.65
63 | O=C(Cn1nnn(-c2cccs2)c1=O)NCC1CCOC1 (stereo not given) | 8.767
64 | Cc1nc(C2CCCN2C(=O)CNS(C)(=O)=O)no1 (stereo not given) | -1.869
65 | O=C(Cn1nnn(-c2cccs2)c1=O)N(CC1CCOC1)C1CC1 (stereo not given) | -6.322
66 | CCNC(=O)NC(=O)CN1CCOC(c2ccccc2Cl)C1 (stereo not given) | 0.5373
67 | CCNC(=O)C1(Cc2cc(-c3ccccc3)no2)CCCN(C)C1 (stereo not given) | 76.81
68 | CS(=O)(=O)N1CCOCC2(CN(Cc3nccs3)CCO2)C1.O=C(O)C(F)(F)F (stereo not given) | 6.136
69 | O=C(CC1CCN(c2cccnn2)CC1)Nc1cccnc1 | 90.02
70 | CC(C)c1nc(CN2CCN(Cc3ccccn3)CC2)cs1 | -4.826
71 | Cc1cnn(CC2CN(Cc3nnc(-c4occc4C)o3)CCO2)c1 (stereo not given) | -2.933
72 | Cc1noc(C)c1CCCNC(=O)Nc1ccc2c(c1)COC2 | 12.5
73 | NC(=O)C1CN(C(=O)Nc2ccc(SC(F)(F)F)cc2)CCO1 (stereo not given) | 111.1
74 | c1ccc(CCN2CCCC(c3ccnc4nccn34)C2)cc1 (stereo not given) | 130.1
75 | CCCn1ncc(-c2ccnc(N[C@@H]3C[C@@H]4CC[C@H]3C4)n2)c1C | -16.18
76 | O=C(NCc1ccccn1)Nc1ccc2[nH]nnc2c1 | -4.844
77 | CCOc1cccc(CNC(=O)NC2CC=CC2)c1OC(F)F | 3.017
78 | CN(C)C(=O)CN1CCOCC2(CCN(c3ncc(F)cn3)CC2)C1.O=C(O)C(F)(F)F | 94.37
79 | COc1cc2nc3n(c(=O)c2cc1OC)CCN(C(C)=O)CC3 | -0.7868
80 | NC(=O)[C@@H]1Cc2ccccc2CN1S(=O)(=O)N1CCCCCC1 | 103
81 | CC(=O)N(Cc1c(F)cccc1F)C1CCCC1 | -1.576

Row | Compound | Percent Effect [%]
82 | Fc1ccc2nc([C@H]3CCNC3)[nH]c2c1 | -0.4881
83 | O=C(NCc1cccc(N2CC=CC2)c1)NCC(F)(F)F | 2.139
84 | Nc1nccc(C2CCCN2CCc2ccccc2)n1 (stereo not given) | 168.1
85 | Cc1oc2nc[nH]c(=O)c2c1C(=O)N1CCCC(n2cccn2)C1 (stereo not given) | -6.627
86 | CCOCC1CN(C(=O)Cc2ccccn2)Cc2c1cnn2C.O=C(O)C(F)(F)F.O=C(O)C(F)(F)F (stereo not given) | -14.09
87 | Cc1noc2nc(C3CCN(CC4CCCCC4)CC3)cc(C(F)F)c12.Cl | 130.1
88 | Cc1nn(C)c(C)c1OCC(=O)NCc1cccc(CO)c1 | -2.193
89 | CCN(CC)C(=O)N1CCN(C2=NCC(C)S2)CC1 (stereo not given) | -3.513
90 | Cc1nn(C)cc1-c1ccnc(N(C)Cc2ccon2)n1 | 9.555
91 | Cc1noc(C)c1S(=O)(=O)N1CCC(Oc2cccnn2)CC1 | -5.902
92 | Cc1nc(C)c(C(=O)N2CCCN(Cc3cnn(C)c3)CC2)s1 | 16.21
93 | CCO[C@@H]1CC[C@H]2[C@H]1OCCN2S(=O)(=O)c1cn(C)cn1 | -10.77
94 | O=C(O)C(F)(F)F.O=C(O)C(F)(F)F.O=C(O)C(F)(F)F.c1cncc(OCc2n[nH]c3c2CN(Cc2cccs2)C3)c1 | -32.3
95 | COc1cc(C(C)=O)ccc1OCC(=O)N(CC(C)C#N)C1CC1 (stereo not given) | -5.755
96 | CCOCc1ccccc1NC(=O)NCC(C)(O)c1cc(C)oc1C (stereo not given) | -7.22
97 | Cn1ccc(C(=O)NCc2ccc(N3CCCC3)nc2)cc1=O | -7.824
98 | NC(=O)CCN(CC(=O)NCc1cccs1)c1ccc(F)cc1 | 110
99 | CCOc1ncccc1Cn1cc(-c2nccn2C)nn1 | -13.21
100 | CCOc1nnc(CN(C)C2CCCN(c3ccc(C)nn3)C2)s1 (stereo not given) | 91.1
101 | COCC(O)CN(C)C(=O)NC1CCN(S(C)(=O)=O)CC1 (stereo not given) | 12.14
102 | CC1(C)CC1(C(=O)N1CC(c2cccnc2)C1)c1ccc(F)cc1 (stereo not given) | -9.092
103 | O=C(O)C(F)(F)F.c1ccc2c(c1)N(CC1CCOC1)CC21CCN(c2cnccn2)CC1 (stereo not given) | 103.7
104 | Nc1ccc(C(=O)N2C[C@@H]3CC[C@H](C2)N(Cc2ccccc2)C3)cn1 | 108.6
105 | CN(C)c1cccc(C(=O)Nc2cn(C)c(=O)n(C)c2=O)c1 | -7.07
